Assay outcomes deposited in PubChem by several laboratories.
The list is not random: actives were taken first. Their share in the collection is about 4.1%.
Shn3 3UTR inh = inhibitors of Schnurri-3 3'UTR reporter in osteoblasts | Clone20 osteoblast Shn3 3'UTR firefly luciferase, 24 h | inhibition, % at 12.5 µM | hit rate 0.52% among 360,000;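 active = mean inhibition of at least 75% with every replicate also reaching 75%; inconclusive = mean inhibition at least 75% but some replicate below; inactive = mean inhibition below 75%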
MITF TRPM1 inh = MITF TRPM1 promoter inhibition in SK-MEL-5 cells | hit rate 0.83% among 330,000 | AID 488899 | SK-MEL-5 TRPM1 promoter luciferase, 24 h | inhibition, % at 12.5 µM;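 active = mean inhibition across replicates of 60% or more, whatever share of single replicates reaches that level; inconclusive = some that reach 60%, reason not given; inactive = mean inhibition across replicates below 60%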
Peg3 prom inh = Peg3 promoter activity inhibition; inhibition, % at 20 µM; HeLa PEG-Prom luciferase reporter, luminescence, overnight; AID 588405; hit rate 1.7% among 360,000;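 active = inhibition of at least 50% at 20 µM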
LMP1 NFkB inh = reduces LMP1-driven NF-kappaB luciferase signal | LMP1-induced NF-kappaB luciferase reporter cells, luminescence | inhibition, % at 12.5 µM | hit rate 0.69% among 350,000; in the data active = inhibition above about 41%; inconclusive = no clear call, values can overlap the other calls
TWEAK-Fn14 inh = inhibitors of TWEAK-Fn14 interaction signaling | TWEAK-stimulated Fn14 reporter cells, luciferase luminescence, 8 h | inhibition, % at 10 µM | hit rate 2% among 360,000 | AID 1159606; in the data active = inhibition above about 50%
TROY NFkB inh = blocks TROY-dependent signaling in reporter cells. Q293 LMP1-TROYcd NF-kB luciferase reporter, 4 h. inhibition, % at 10 µM. hit rate 0.98% among 360,000. AID 1347056;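 active = compounds whose plate-normalised and pattern-corrected inhibition of the luciferase reporter signal at the single screening dose is 50% or more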
Of the large screens only hits and unclear results are named; the others gave an inactive call.

COc1ccc(/C=C/C(=O)c2ccc(C(=O)/C=C/c3ccc(OC)c(OC)c3)cc2)cc1OC	Shn3 3UTR inh 87
CCOC(=O)C1CCCN(c2ccc(NC(=O)c3snc4c(=O)[nH]cnc34)cc2)C1 (stereo not drawn)	none
CCOc1ccccc1/C=C/c1onc(C)c1S(=O)(=O)N1CCC(C(=O)N(CC)CC)CC1	LMP1 NFkB inh 60
CCNC(=S)N1CCN(c2ccccn2)CC1	none
Cc1cc(-c2nnc(SCC(=O)Nc3nc(-c4ccc(Cl)cc4)cs3)o2)no1	TWEAK-Fn14 inh 83
CC(C(=O)O)n1c(-c2ccn[nH]2)n[nH]c1=S (stereo not drawn)	none
Cc1ccccc1-c1nnc(SCC(=O)Nc2ccc3c(c2)OCCO3)n1N	none
Cc1cc(-c2nc(-c3ccncc3)no2)ccc1[N+](=O)[O-]	none
O=C(C1CCC(CNS(=O)(=O)c2cccs2)CC1)N1CCN(c2ccc(Cl)cc2)CC1 (stereo not drawn)	Shn3 3UTR inh 88, MITF TRPM1 inh 69
CC1CC(C)CN(c2ncnc3c2cnn3-c2ccc(Cl)cc2)C1 (stereo not drawn)	TWEAK-Fn14 inh 77, TROY NFkB inh 78
Cc1n[nH]c(=S)n1/N=C/c1c(O)ccc2ccccc12	Peg3 prom inh 57
O=C(Nc1nc2c(s1)CCCC2)C1COc2ccccc2O1 (stereo not drawn)	TWEAK-Fn14 inh 82, TROY NFkB inh 71
COc1ccc(S(=O)(=O)N(C)C)cc1NC(=O)CSC(C)C(=O)Nc1cc(C)on1 (stereo not drawn)	none (no result: MITF TRPM1 inh)
CC1CCN(CC(CS(=O)(=O)c2ccc([N+](=O)[O-])cc2)N2CCC(C)CC2)CC1 (stereo not drawn)	MITF TRPM1 inh 84, Peg3 prom inh 108
C#Cc1cccc(Nc2nc(NCc3ccccc3OC)nc3ccsc23)c1	TWEAK-Fn14 inh 74.0 (no result: MITF TRPM1 inh, LMP1 NFkB inh)
CCOc1ncccc1C(=O)Nc1ccc(C)c(S(=O)(=O)N2CCCCCC2)c1	TWEAK-Fn14 inh 62.6
COc1ccc2nc(C)cc(Sc3nc4ccccc4s3)c2c1	Peg3 prom inh 67.3, TWEAK-Fn14 inh 88.3
O=C(CSc1nnnn1-c1ccccc1)Nc1nsc(-c2ccccc2)n1	none
Cn1ccnc1C(=O)c1ccc(S(=O)(=O)N2CCCC2)cc1	none
Fc1ccc(Nc2nc(NCc3ccco3)c3ccccc3n2)cc1	TWEAK-Fn14 inh 62
CC(C)(CN1CCN(C(c2ccccc2)c2ccccc2)CC1)NS(=O)(=O)c1ccccc1	none
CCn1c2ccccc2c2cc(/C=N/NC(=O)c3ccncc3)ccc21	Peg3 prom inh 62.4, LMP1 NFkB inh inconclusive
Oc1ccc(N=Nc2ccccc2)o1	Shn3 3UTR inh 93.8
CSc1cccc(NC(=O)CSc2ccc(C)cc2)c1	none
COc1ccc(/C=N/NS(=O)(=O)c2ccccc2)cc1OC(=O)c1ccc(C)cc1	none
C[C@]12CCC(O)CC1CCC1C2CC[C@]2(C)C(c3cc(C(F)(F)F)n[nH]3)CCC12 (stereo partly drawn)	Peg3 prom inh 101, TROY NFkB inh 61
Cc1ccc(-n2nnc3c(=O)n(CC(=O)NCc4ccco4)cnc32)cc1	none (no result: MITF TRPM1 inh)
c1ccc(-c2nnc(-c3ccccc3)c(-c3c[nH]c4ccccc34)n2)cc1	none
CCN(CC)S(=O)(=O)c1cccc2cc(C(=O)O)c(O)cc12	TWEAK-Fn14 inh 79 (no result: TROY NFkB inh)
O=c1[nH][nH]c(-c2ccccc2O)c1C(C[N+](=O)[O-])c1ccc(Br)cc1 (stereo not drawn)	none
CCS(=O)(=O)c1nc(S(=O)(=O)c2ccc(C)cc2)c(NCCCN(C)C)s1	none
COc1ccccc1CNC(=O)CCN=C1NS(=O)(=O)c2ccccc21	none
COc1ccc(S(=O)(=O)NC(C)C(=O)Nc2ccc3c(c2)OCCO3)cc1OC (stereo not drawn)	TWEAK-Fn14 inh 75.1
Cc1ccc(C(C)C)c(OCc2ccc(C(=O)N/N=C/c3ccc(O)cc3O)cc2)c1	Shn3 3UTR inh 91.8 (no result: MITF TRPM1 inh)
Cc1ccc(-c2nc(S(=O)(=O)c3ccc(C)cc3)c(N3CCOCC3)o2)cc1	TWEAK-Fn14 inh 65
CCn1c(SCC(=O)N2CCN(c3ccccc3)CC2)nnc1-c1cc2cc(Cl)ccc2o1	TROY NFkB inh 59
Cn1c(SSc2ccc(-c3cccnc3)n2C)ccc1-c1cccnc1	TWEAK-Fn14 inh 69.2
Cc1ccnc(NC(=O)CCC(=O)c2cccs2)c1	LMP1 NFkB inh 59, TWEAK-Fn14 inh 92, TROY NFkB inh 68
Cc1ccc(S(=O)(=O)N2CCC(C(=O)N3CCN(c4ccccn4)CC3)CC2)cc1	TWEAK-Fn14 inh 76
Cc1ccc(Sc2ncnc(N)c2[N+](=O)[O-])cc1	none
